# Source: PubChem BioAssay (EPA / NIEHS)
# Inconclusive results are not listed. Activity calls are given as the source filed them. The calls were made as follows: active = hit-call score of the fitted dose curve at least 0.9, where 1 is the maximum; inconclusive = response in the unintended direction; inactive = score below 0.9.
# Columns and labels:
# [1] = biological target: human Matrix Metalloproteinase-7 (MMP7), MMP7 (gene 4316) (UniProt P09237); test: NVS_ENZ_hMMP7: NovaScreen (NVS) Enzymatic Assay for human Matrix Metalloproteinase-7 (MMP7) (AID 2283183)
# Procedure, shortened: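 Cell-free fluorescence enzymatic assay read 1 h after compound addition, activity loss analyzed against DMSO. Primary duplicate testing at 25 uM; compounds meeting threshold rerun in singleton concentration-response up to 50 uM.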
# [2] = biological target: human Phosphodiesterase 4A1 (PDE4A1), PDE4A (gene 5141) (UniProt P27815); test: NVS_ENZ_hPDE4A1: NovaScreen (NVS) Enzymatic Assay for human Phosphodiesterase 4A1 (PDE4A1) (AID 2283191)
# Procedure, shortened: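 Cell-free recombinant human PDE4A1 with fluorescent substrate; product separated by electrophoretic mobility shift, 1 h. Screened at 25 uM, then up to 50 uM in concentration-response; loss of signal fitted against DMSO.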
# [3] = biological target: human Matrix Metalloproteinase-2 (MMP2), MMP2 (gene 4313) (UniProt P08253); test: NVS_ENZ_hMMP2: NovaScreen (NVS) Enzymatic Assay for human Matrix Metalloproteinase-2 (MMP2) (AID 2283184)
# Procedure, shortened: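 Cell-free recombinant MMP2 activity with a fluorescent substrate, read 1 h after dosing. Primary screen in duplicate at 25 uM; actives then run in concentration series; loss of signal fitted versus DMSO.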
# [4] = biological target: cAMP-dependent protein kinase catalytic subunit alpha (Homo sapiens) (UniProt P17612); test: NVS_ENZ_hPKA: NovaScreen (NVS) Enzymatic Assay for human Protein Kinase A (PKA) (AID 2283192)
# Experimental: NVS_ENZ_hPKA is a biochemical, single-readout assay that uses extracted gene-proteins in a cell-free assay. Measurements were taken 1 hour after chemical dosing in a 384-well plate.NVS_ENZ_hPKA is one of one assay component(s) measured or calculated from the NVS_ENZ_hPKA assay. It is designed to make measurements of enzyme activity, a form of enzyme reporter, as detected with fluorescence intensity signals by Fluorescence and electrophoretic mobility shift technology.Data from the assay component NVS_ENZ_hPKA was analyzed into 1 assay endpoint. This assay endpoint, NVS_ENZ_hPKA, was analyzed in the positive analysis fitting direction relative to DMSO as the negative control and baseline of activity. Using a type of enzyme reporter, loss-of-signal activity can be used to understand changes in the enzymatic activity as they relate to the gene PRKACA. Furthermore, this assay endpoint can be referred to as a primary readout, because this assay has produced multiple assay endpoints where this one serves a enzymatic activity function. To generalize the intended target to other relatable targets, this assay endpoint is annotated to the kinase intended target family, where the subfamily is serine/threonine kinase.
# Binding assays used specific radioligands (tritiated, iodinated) with non-radioactive competitive displacement ligands in agonist or antagonist protocols (as indicated) and various reference compounds and inhibitors to titrate specific binding to receptors and transporters. Most enzyme assays (CYPs, kinases, phosphatases, proteases, HDACs) used recombinant protein and specific substrates (fluorescence mostly, some colorimetric and radioactive) and inhibitors, followed by a biochemical separation of substrate and product. All assays for the biochemical HTS were initially run in duplicate at a single concentration (10 uM for CYP450 assays and 25 uM for all others). Assay-chemical combinations meeting a pre-defined threshold (e.g., 30% inhibition and other criteria defined below) were then run in singleton concentration-response format with maximum concentration of 20 uM for CYPs and 50 uM for all others. Each assay was run with positive and negative controls, and concurrent controls on every plate. The follow-up (secondary) screen tested active chemical-pairs in concentration series, as well as a few additional assays not tested in the primary screen, some selected negative inactives, and several cases re-run in the concentration series for confirmatory purposes.
# [5] = biological target: human Phosphodiesterase 5 (PDE5), PDE5A (gene 8654) (UniProt O76074); test: NVS_ENZ_hPDE5: NovaScreen (NVS) Enzymatic Assay for human Phosphodiesterase 5 (PDE5) (AID 2283194)
# Procedure, shortened: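 Recombinant human PDE5 with specific substrate, read 1 h after dosing by fluorescence with electrophoretic mobility-shift separation of substrate and product. Initial single-concentration duplicate screen at 25 uM, actives followed in concentration series; loss of activity versus DMSO.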
# [6] = biological target: human Phosphodiesterase 10 (PDE10), PDE10A (gene 10846) (UniProt Q9Y233); test: NVS_ENZ_hPDE10: NovaScreen (NVS) Enzymatic Assay for human Phosphodiesterase 10 (PDE10) (AID 2283195)
# Procedure, shortened: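 PDE10A, cell-free; 1 h incubation; fluorescence intensity + electrophoretic mobility shift separating substrate/product; DMSO = baseline; 25 uM duplicate primary, CRC up to 50 uM.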
# [7] = biological target: human Matrix Metalloproteinase-9 (MMP9), MMP9 (gene 4318) (UniProt P14780); test: NVS_ENZ_hMMP9: NovaScreen (NVS) Enzymatic Assay for human Matrix Metalloproteinase-9 (MMP9) (AID 2283190);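 also: cell-free recombinant MMP9 protease activity read by fluorescent substrate signal; active means inhibition seen as loss of fluorescence signal versus DMSO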
# Experimental: NVS_ENZ_hMMP9 is a biochemical, single-readout assay that uses extracted gene-proteins in a cell-free assay. Measurements were taken 1 hour after chemical dosing in a 96-well plate.NVS_ENZ_hMMP9 is one of one assay component(s) measured or calculated from the NVS_ENZ_hMMP9 assay. It is designed to make measurements of enzyme activity, a form of enzyme reporter, as detected with fluorescence intensity signals by Fluorescence technology.Data from the assay component NVS_ENZ_hMMP9 was analyzed into 1 assay endpoint. This assay endpoint, NVS_ENZ_hMMP9, was analyzed in the positive analysis fitting direction relative to DMSO as the negative control and baseline of activity. Using a type of enzyme reporter, loss-of-signal activity can be used to understand changes in the enzymatic activity as they relate to the gene MMP9. Furthermore, this assay endpoint can be referred to as a primary readout, because this assay has produced multiple assay endpoints where this one serves a enzymatic activity function. To generalize the intended target to other relatable targets, this assay endpoint is annotated to the protease intended target family, where the subfamily is matrix metalloproteinase.
# Binding assays used specific radioligands (tritiated, iodinated) with non-radioactive competitive displacement ligands in agonist or antagonist protocols (as indicated) and various reference compounds and inhibitors to titrate specific binding to receptors and transporters. Most enzyme assays (CYPs, kinases, phosphatases, proteases, HDACs) used recombinant protein and specific substrates (fluorescence mostly, some colorimetric and radioactive) and inhibitors, followed by a biochemical separation of substrate and product. All assays for the biochemical HTS were initially run in duplicate at a single concentration (10 uM for CYP450 assays and 25 uM for all others). […] Each assay was run with positive and negative controls, and concurrent controls on every plate. […]
# [8] = biological target: human Phosphoinositide 3-kinase alpha (PI3Ka), PIK3CA (gene 5290) (UniProt P42336); test: NVS_ENZ_hPI3Ka: NovaScreen (NVS) Enzymatic Assay for human Phosphoinositide 3-kinase alpha (PI3Ka) (AID 2283196)
# Procedure, shortened: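 Recombinant human PI3Kα with fluorescent substrate, 1 h, product separated by electrophoretic mobility shift; 25 uM duplicate screen, hits (e.g., 30% inhibition) retested singly up to 50 uM; loss of signal vs DMSO.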
# [9] = biological target: human Matrix Metalloproteinase-3 (MMP3), MMP3 (gene 4314) (UniProt P08254); test: NVS_ENZ_hMMP3: NovaScreen (NVS) Enzymatic Assay for human Matrix Metalloproteinase-3 (MMP3) (AID 2283185)
# Procedure, shortened: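 Cell-free recombinant human MMP3 activity, fluorescence intensity read 1 h after dosing. Primary screen duplicate at 25 uM, actives retested in concentration series; loss of signal vs DMSO baseline.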
# [10] = biological target: human Mitogen- and Stress-activated Protein Kinase-1 (Msk1), RPS6KA5 (gene 9252) (UniProt O75582); test: NVS_ENZ_hMsk1: NovaScreen (NVS) Enzymatic Assay for human Mitogen- and Stress-activated Protein Kinase-1 (Msk1) (AID 2283187)
# Procedure, shortened: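 Recombinant kinase with fluorescent substrate; product separated by electrophoretic mobility shift, read 1 h after dosing. Screened in duplicate at 25 uM; hits (e.g. ≥30% inhibition) tested in concentration–response up to 50 uM. DMSO baseline.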
# Chain of human Mitogen- and Stress-activated Protein Kinase-1 (Msk1), RPS6KA5 (gene 9252) (O75582 whole entry, looked up): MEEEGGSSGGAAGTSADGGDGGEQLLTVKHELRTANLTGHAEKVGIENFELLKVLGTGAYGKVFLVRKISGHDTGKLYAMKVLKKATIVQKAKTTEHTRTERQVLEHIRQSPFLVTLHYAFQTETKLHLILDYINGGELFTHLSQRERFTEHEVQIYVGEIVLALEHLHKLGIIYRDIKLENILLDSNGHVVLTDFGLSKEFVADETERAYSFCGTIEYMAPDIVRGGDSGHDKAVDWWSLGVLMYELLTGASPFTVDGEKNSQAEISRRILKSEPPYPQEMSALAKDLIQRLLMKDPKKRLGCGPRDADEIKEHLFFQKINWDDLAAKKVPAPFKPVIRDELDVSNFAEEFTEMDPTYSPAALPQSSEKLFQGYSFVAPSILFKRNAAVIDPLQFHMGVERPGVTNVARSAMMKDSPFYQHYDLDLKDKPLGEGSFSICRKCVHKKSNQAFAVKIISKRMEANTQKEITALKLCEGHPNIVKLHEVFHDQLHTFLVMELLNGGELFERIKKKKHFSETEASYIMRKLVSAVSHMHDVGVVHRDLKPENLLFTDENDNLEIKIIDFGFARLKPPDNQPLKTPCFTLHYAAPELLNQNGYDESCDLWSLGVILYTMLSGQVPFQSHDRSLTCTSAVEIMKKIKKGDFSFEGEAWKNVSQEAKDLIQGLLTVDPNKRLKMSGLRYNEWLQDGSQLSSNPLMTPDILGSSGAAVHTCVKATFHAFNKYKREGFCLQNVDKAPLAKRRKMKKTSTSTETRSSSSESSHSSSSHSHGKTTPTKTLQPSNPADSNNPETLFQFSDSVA
# Chain of human Matrix Metalloproteinase-3 (MMP3), MMP3 (gene 4314) (P08254 whole entry, looked up): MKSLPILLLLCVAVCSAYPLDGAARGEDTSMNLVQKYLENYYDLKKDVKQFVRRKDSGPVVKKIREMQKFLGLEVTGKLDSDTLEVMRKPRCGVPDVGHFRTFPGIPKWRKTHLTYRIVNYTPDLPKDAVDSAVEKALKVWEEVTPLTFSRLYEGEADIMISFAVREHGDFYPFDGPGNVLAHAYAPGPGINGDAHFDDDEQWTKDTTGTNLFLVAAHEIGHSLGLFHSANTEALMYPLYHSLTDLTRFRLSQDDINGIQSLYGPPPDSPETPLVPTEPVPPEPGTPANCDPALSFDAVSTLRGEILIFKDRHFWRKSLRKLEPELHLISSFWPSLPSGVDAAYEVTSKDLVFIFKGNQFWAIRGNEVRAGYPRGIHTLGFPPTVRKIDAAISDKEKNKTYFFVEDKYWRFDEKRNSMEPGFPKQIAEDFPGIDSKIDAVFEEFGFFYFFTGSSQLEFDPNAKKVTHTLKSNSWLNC
# Chain of human Phosphodiesterase 4A1 (PDE4A1), PDE4A (gene 5141) (P27815 whole entry, looked up): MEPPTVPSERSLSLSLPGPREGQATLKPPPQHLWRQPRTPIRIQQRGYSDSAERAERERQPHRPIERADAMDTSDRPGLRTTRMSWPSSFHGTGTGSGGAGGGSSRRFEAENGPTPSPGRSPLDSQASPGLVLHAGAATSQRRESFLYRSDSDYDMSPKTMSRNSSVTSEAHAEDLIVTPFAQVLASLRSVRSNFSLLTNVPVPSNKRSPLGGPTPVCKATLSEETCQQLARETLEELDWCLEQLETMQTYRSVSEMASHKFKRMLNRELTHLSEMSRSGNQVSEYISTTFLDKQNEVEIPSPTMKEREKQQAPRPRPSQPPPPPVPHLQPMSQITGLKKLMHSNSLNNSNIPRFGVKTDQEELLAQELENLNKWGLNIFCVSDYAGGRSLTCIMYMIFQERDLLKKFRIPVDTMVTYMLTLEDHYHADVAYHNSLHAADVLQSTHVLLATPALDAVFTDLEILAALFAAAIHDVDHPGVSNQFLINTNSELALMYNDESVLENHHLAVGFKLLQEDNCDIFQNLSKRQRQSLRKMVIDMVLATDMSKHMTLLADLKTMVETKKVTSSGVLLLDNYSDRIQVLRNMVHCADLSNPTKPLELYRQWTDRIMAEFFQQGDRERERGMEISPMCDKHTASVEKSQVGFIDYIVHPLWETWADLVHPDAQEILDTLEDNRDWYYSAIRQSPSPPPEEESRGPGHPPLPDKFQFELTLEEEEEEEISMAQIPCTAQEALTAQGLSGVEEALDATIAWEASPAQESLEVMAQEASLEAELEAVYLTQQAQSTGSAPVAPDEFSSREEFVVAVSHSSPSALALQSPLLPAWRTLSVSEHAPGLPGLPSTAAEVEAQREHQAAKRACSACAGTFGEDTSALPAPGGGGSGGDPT
# Chain of human Matrix Metalloproteinase-7 (MMP7), MMP7 (gene 4316) (P09237 whole entry, looked up): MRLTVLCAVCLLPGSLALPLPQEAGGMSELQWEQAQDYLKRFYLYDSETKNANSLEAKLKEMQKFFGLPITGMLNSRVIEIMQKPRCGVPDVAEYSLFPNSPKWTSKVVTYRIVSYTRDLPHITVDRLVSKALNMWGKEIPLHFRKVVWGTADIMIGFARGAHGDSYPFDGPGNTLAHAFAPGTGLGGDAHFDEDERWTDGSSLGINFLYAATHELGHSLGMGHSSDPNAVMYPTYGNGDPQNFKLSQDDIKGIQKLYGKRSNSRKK
# Chain of human Matrix Metalloproteinase-9 (MMP9), MMP9 (gene 4318) (P14780 whole entry, looked up): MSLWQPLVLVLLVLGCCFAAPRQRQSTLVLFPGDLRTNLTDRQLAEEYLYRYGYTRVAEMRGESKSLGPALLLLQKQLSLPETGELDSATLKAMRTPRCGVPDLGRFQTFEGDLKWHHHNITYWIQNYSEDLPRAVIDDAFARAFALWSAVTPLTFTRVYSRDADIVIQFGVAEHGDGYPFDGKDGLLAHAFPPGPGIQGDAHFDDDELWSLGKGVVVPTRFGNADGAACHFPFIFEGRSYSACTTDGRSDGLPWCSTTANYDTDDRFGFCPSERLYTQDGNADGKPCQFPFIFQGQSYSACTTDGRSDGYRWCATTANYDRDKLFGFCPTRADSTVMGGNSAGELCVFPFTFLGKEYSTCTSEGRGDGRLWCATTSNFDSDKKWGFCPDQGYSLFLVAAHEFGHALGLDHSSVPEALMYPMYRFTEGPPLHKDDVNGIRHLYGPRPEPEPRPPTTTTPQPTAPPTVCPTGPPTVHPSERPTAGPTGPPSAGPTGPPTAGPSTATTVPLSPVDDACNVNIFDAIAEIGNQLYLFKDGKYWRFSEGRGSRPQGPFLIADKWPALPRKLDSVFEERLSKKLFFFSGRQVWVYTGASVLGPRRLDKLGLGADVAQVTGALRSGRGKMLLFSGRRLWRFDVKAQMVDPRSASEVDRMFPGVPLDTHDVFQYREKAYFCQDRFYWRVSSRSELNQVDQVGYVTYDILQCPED
# Chain of human Phosphodiesterase 10 (PDE10), PDE10A (gene 10846) (Q9Y233 whole entry, looked up): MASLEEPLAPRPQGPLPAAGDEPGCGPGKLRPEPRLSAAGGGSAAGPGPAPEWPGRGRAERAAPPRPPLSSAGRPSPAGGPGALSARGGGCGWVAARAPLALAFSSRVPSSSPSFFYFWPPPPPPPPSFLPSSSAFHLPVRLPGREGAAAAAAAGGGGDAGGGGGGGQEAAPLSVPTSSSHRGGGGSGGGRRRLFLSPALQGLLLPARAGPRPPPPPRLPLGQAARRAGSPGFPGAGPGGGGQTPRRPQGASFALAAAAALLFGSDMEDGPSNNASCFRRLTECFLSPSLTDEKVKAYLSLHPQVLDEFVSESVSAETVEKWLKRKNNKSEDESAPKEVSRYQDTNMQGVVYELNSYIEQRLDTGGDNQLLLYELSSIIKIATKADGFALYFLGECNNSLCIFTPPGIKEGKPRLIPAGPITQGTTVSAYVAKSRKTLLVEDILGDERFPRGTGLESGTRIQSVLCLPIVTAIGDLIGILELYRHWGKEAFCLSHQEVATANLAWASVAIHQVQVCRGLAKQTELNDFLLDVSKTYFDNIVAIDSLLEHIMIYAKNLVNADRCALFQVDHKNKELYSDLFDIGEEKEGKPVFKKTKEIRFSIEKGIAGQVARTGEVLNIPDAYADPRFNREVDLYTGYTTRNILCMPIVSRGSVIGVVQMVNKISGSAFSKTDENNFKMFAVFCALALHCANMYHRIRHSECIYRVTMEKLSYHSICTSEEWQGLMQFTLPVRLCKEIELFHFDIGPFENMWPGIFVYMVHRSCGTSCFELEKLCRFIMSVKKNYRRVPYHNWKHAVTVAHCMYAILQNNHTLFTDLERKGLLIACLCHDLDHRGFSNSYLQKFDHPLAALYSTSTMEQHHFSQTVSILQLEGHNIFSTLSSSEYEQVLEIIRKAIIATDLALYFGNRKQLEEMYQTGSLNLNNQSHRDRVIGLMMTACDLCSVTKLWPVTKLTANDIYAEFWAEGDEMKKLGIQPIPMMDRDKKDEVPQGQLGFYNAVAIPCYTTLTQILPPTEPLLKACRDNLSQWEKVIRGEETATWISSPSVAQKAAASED
# Chain of human Matrix Metalloproteinase-2 (MMP2), MMP2 (gene 4313) (P08253 whole entry, looked up): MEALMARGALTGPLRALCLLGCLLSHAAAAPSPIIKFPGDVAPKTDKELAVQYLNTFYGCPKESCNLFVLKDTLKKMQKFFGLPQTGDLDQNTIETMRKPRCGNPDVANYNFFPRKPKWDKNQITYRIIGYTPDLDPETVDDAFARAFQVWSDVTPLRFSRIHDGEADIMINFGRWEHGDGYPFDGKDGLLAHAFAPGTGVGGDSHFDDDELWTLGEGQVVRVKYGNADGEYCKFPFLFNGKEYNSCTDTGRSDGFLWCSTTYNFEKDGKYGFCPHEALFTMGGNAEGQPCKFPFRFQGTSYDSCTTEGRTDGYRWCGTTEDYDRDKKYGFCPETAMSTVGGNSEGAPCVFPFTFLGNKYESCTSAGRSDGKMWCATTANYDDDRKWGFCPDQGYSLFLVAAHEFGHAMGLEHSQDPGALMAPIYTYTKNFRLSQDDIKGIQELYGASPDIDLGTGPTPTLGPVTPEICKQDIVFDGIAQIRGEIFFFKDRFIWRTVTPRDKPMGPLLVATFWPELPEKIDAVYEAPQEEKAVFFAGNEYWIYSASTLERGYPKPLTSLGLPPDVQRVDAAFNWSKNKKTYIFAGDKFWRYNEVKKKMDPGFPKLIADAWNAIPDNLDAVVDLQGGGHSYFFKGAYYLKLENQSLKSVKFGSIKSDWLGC
compound,measurement,setting,value
c1ccc2cc3c(ccc4ccccc43)cc2c1,outcome,[1],inactive
same,outcome,[2],inactive
CN1CCN(c2ccccc2/C=C2\SCCN(c3ccc(Cl)c(Cl)c3)C2=O)CC1,outcome,[3],inactive
CC[C@H](c1ccc(O)cc1)[C@@H](CC)c1ccc(O)cc1,outcome,[1],inactive
NC(=O)N(O)[C@@H]1C=C[C@H](Oc2cccc(Oc3ccc(F)cc3)c2)C1,AC50,[2],23 µM (active)
O=C(O)Cc1cc(I)c(Oc2cc(I)c(O)c(I)c2)c(I)c1,AC50,[2],0.0269 µM (active)
same,outcome,[4],inactive
same,AC50,[5],9.05 µM (active)
same,AC50,[6],8.91 µM (active)
CCN(CC)CCNc1ccc(CNC=O)c2sc3ccc(OC)cc3c(=O)c12,outcome,[7],inactive
same,AC50,[2],11.8 µM (active)
same,AC50,[5],6.82 µM (active)
same,AC50,[6],2.06 µM (active)
CCCCCCCCCCCCCC[N+](C)(C)C,outcome,[7],inactive
same,outcome,[6],inactive
same,AC50,[8],8.66 µM (active)
Cc1oc(-c2ccccc2)nc1CCOc1ccc(C[C@H](Nc2ccccc2C(=O)c2ccccc2)C(=O)O)cc1,AC50,[3],16.1 µM (active)
same,outcome,[9],inactive
same,AC50,[7],11.9 µM (active)
COC(=O)CCCCC(=O)OC,outcome,[5],inactive
CCCCCCCCCCCCc1ccccc1S(=O)(=O)O,AC50,[9],18.2 µM (active)
same,AC50,[10],16.8 µM (active)
NC(=O)N1C(=O)C(C(=O)c2cc(Cl)cs2)c2cc(F)c(Cl)cc21 (centres undefined),AC50,[4],25 µM (active)
Cc1cc(CCN2CCN(c3nsc4ccccc34)CC2)cc2c1NC(=O)CC2(C)C,outcome,[2],inactive
same,AC50,[5],25.6 µM (active)
same,AC50,[6],25 µM (active)
O=[N+]([O-])c1ccc(O)cc1,outcome,[1],inactive
CC(C)CCCCCCOC(=O)CCCCC(=O)OCCCCCCC(C)C,outcome,[9],inactive
CC(C)(C)CC(C)(C)c1ccc(O)c(-n2nc3ccccc3n2)c1,outcome,[10],inactive
CCc1nn(C2CCCCC2)c2cc(C3(C#N)CCC(C(=O)O)CC3)ccc12 (centres undefined),AC50,[2],0.00229 µM (active)
same,outcome,[5],inactive
same,outcome,[6],inactive
CCCCCCCCCCCCCCCS(=O)(=O)Oc1ccccc1,outcome,[2],inactive
CCCOc1sc(C(=O)N2CCC(c3cc(CN)ccc3F)CC2)c(C)c1Br,outcome,[9],inactive
same,outcome,[4],inactive
OCCC(F)(F)C(F)(F)C(F)(F)C(F)(F)C(F)(F)C(F)(F)F,outcome,[5],inactive
CCCCCCC(=O)O,outcome,[5],inactive
COCC(C)OCC(C)O (centres undefined),outcome,[1],inactive
same,outcome,[10],inactive
same,outcome,[8],inactive
CC(O)CO (centres undefined),outcome,[5],inactive
CCCCCCCC(=O)O,outcome,[10],inactive
same,outcome,[4],inactive
same,outcome,[5],inactive
